Most compounds without a hit are left out; they make up all but 19% or so of the library.
IL-1B inflam inh = inhibitors of inflammasome signaling (IL-1 beta secretion). THP-1 LPS/ATP IL-1B secretion, AlphaLISA, 16 h; hits give low values. activity change, % at 57.5 µM. actives 4.7% (n = 360,000). AID 743279; in the data active = activity change below about -50%; inconclusive = mostly about -30% to -49%
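Secreted IL-1B measured by AlphaLISA bead assay after 16 h compound exposure of THP-1 cells; compounds (final up to 57.5 uM) added 1 h before LPS (250 ng/mL) and ATP (1.25 mM) stimulation; lower signal means less secretion.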
DT40 TDP1 no CPT = qHTS for Inhibitors of human tyrosyl-DNA phosphodiesterase 1 (TDP1): qHTS in cells in absence of CPT; DT40 Tdp1-/- hTDP1 cells, no CPT, ATP luminescence, 48 h; Potency, µM (top dose mostly 46.2 µM), without a hit: top-dose activity change, negative = growth inhibition, actives largely listed as inhibitors; actives 15% (n = 420,000); also: potency is read from the fitted curve at half-maximal effect; nearly all actives have a fitted effect of over 55% in size
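Camptothecin absent (DMSO only). Human TDP1-complemented DT40 knockout cells, 400 cells/well, 37 °C for minimum 48 hr; ATP measured via CellTiter-Glo, 30 min dark incubation, luminescence.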
HT1080NT lethal = kills 2HG-producing HT-1080-NT fibrosarcoma cells; actives 1.6% (n = 360,000); HT-1080-NT fibrosarcoma viability, CellTiter-Glo ATP luminescence, 48 h; Potency, µM (doses to about 46.1 µM), without a hit: at the highest dose activity, negative = less viability, actives largely listed as cytotoxic; AID 686970;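 also: NT is the 2HG producing partner of a matched IDH1 knockdown line; potency is read from the fitted curve at half-maximal effect; 0% = DMSO-treated cells and -100% = media-only wells without cells; nearly all actives have a fitted effect of over 55% in size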
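Read-out is CellTiter-Glo luminescence after 10 minutes at room temperature, following 48 hours' compound treatment of HT-1080-NT cells (750 cells/well, RPMI, 5% FBS, 37 degrees C).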
ELG1 DNA repair = blocks ELG1-dependent DNA repair in HEK293T cells; HEK293T ELG1-luciferase reporter, luminescence, 16 h; DNA damage induced by 5-fluorouridine; actives 2.3% (n = 330,000); Potency, µM (highest dose often 46.1 µM), for inactives: top-dose activity change, negative = inhibition, actives largely listed as inhibitors; also: potency is read from the fitted curve at half-maximal effect; nearly all actives have a fitted effect of over 55% in size
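DMSO vehicle served as the neutral condition. Each well held 2,000 cells given 5-fluorouridine plus compound; after 16 hr at 37 °C/5% CO2, ONE-Glo was added and luciferase measured 30 min later.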
TDP1 cell CPT = growth inhibition of DT40 Tdp1-/-;hTDP1 cells with camptothecin (screen for TDP1 inhibitors); chicken DT40 Tdp1-/-;hTDP1 cells + 20 nM CPT, ATP luminescence, 48 h; Potency, µM (titrated, usually from 46.2 µM), for the others: top-dose activity change, negative = growth inhibition, actives largely listed as inhibitors; actives 12% (n = 420,000); also: potency is read from the fitted curve at half-maximal effect; nearly all actives have a fitted effect of over 55% in size
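Chicken DT40 Tdp1-/- cells complemented with human TDP1, 400 cells/well, exposed to compounds plus 20 nM camptothecin for at least 48 h at 37 C; viability read as ATP content by CellTiter-Glo luminescence.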
HT1080 IDH1KD tx = kills HT-1080 cells with IDH1 knockdown. HT-1080 IDH1 knockdown viability, ATP luminescence, 48 h. Potency, µM (highest dose often 46.1 µM), for inactives: top-dose activity, negative = toxicity, actives largely listed as cytotoxic. actives 2% (n = 360,000). AID 686971;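 also: potency is read from the fitted curve at half-maximal effect; 0% = DMSO wells and -100% = cell-free medium wells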
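CellTiter-Glo luminescence after 48 h compound exposure at 37 degrees C of IDH1-knockdown HT-1080 cells in 5% FBS RPMI. %Activity scaled between DMSO wells and cell-free media wells, with curves fitted and assigned curve classes.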
ELG1 FLuc counter = luciferase inhibition in cell-free luciferin readout for ELG1 hits | shares compounds with ELG1 DNA repair | AID 624247 | actives 3% (n = 350) | Potency, µM (top dose mostly 46.1 µM), for inactives: at the top dose activity change, negative = inhibition, hits mostly inhibitors | cell-free firefly luciferase luminescence counter-screen, ViewLux; also: potency is read from the fitted curve at half-maximal effect
ELG1 Luc conf = confirmation of human ELG1-dependent DNA repair inhibitors | shares compounds with ELG1 DNA repair | Potency, µM (highest dose often 46.1 µM), for inactives: at the top dose activity change, negative = inhibition, most hits filed as inhibitors | HEK293T ELG1-luciferase levels, luminescence; cells co-treated with 5-fluorouridine | actives 68% (n = 670); also: potency is read from the fitted curve at half-maximal effect; nearly all actives have a fitted effect of over 55% in size
Target sequence (Q96QE3 whole entry, looked up): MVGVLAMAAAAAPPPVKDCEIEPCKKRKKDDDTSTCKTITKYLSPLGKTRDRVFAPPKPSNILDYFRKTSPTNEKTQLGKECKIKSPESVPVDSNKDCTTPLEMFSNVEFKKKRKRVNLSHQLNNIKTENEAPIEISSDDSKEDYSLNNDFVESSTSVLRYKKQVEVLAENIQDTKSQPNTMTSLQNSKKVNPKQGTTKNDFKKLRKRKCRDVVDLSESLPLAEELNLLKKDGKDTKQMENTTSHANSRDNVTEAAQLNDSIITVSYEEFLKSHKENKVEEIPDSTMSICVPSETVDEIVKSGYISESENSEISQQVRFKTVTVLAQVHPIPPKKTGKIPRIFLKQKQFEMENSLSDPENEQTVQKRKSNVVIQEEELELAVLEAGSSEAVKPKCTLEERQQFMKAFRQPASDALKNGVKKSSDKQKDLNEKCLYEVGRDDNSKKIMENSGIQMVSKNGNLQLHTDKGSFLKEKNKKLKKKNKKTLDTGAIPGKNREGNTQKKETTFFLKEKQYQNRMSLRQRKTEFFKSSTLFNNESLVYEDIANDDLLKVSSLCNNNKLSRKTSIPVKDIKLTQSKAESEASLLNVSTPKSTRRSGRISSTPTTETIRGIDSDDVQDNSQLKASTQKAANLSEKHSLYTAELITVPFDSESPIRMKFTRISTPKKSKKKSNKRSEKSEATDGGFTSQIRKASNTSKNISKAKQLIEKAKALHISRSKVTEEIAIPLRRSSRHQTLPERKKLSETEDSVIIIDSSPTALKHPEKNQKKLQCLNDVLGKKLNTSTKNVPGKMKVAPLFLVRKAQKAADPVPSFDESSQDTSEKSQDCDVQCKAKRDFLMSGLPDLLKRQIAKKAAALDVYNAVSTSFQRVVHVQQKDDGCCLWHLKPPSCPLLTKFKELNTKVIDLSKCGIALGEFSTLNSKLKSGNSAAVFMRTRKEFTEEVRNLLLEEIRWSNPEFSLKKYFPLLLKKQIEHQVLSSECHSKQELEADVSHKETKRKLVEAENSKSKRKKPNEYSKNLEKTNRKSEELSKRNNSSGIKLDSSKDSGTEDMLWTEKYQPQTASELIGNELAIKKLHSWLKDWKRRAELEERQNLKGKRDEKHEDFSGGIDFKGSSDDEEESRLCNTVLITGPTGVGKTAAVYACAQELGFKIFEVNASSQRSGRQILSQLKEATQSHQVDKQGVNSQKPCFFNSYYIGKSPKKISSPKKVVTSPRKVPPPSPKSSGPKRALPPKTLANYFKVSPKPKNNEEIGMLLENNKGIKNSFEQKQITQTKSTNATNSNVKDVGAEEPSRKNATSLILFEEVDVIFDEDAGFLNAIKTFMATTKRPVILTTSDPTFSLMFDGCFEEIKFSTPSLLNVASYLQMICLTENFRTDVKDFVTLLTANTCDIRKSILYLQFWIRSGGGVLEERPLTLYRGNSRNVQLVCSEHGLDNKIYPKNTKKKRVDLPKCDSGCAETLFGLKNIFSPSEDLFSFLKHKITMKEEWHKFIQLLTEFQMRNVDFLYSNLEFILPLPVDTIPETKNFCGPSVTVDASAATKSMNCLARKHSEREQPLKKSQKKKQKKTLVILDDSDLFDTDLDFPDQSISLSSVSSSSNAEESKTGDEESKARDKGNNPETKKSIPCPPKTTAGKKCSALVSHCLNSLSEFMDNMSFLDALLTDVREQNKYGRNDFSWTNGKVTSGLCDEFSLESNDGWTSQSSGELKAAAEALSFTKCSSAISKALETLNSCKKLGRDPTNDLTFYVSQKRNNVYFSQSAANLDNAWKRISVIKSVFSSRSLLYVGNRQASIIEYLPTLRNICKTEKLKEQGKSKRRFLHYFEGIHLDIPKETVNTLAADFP
ELG1 MMS Luc = MMS-stimulated human ELG1 repair inhibition, confirmed; shares compounds with ELG1 DNA repair; HEK293T luciferase-tagged ELG1 level, MMS stimulated; Potency, µM (series often up to 46.1 µM), without a hit: top-dose activity change, negative = inhibition, hits mostly inhibitors; actives 53% (n = 670); AID 624249; also: potency is read from the fitted curve at half-maximal effect; nearly all actives have a fitted effect of over 60% in size
ELG1 5-FU = confirmation of ELG1 repair inhibitors: viability with 5FU. shares compounds with ELG1 DNA repair. cell viability with 5-FU, ELG1-dependent repair. Potency, µM (highest dose often 46.1 µM), inactives show top-dose activity change, negative = viability loss, most hits filed as cytotoxic. 670 tested, under 10 active. AID 624250;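 also: ELG1-luc HEK293T cells cotreated with 5-fluorouridine at 10 µM final; potency is read from the fitted curve at half-maximal effect; viability measured 16 h after compound addition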
ELG1 MMS cell = confirmation of ELG1 repair inhibitors: viability with MMS. shares compounds with ELG1 DNA repair. Cell viability with MMS, ELG1-dependent DNA repair. Potency, µM (series often up to 46.1 µM), for the others: at the top dose activity change, negative = viability loss, hits mostly cytotoxic. actives 33% (n = 670). AID 624251;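 also: ELG1-luc HEK293T cells co-treated with 10 µM MMS; potency is read from the fitted curve at half-maximal effect; viability read 16 h after compound addition; nearly all actives have a fitted effect of over 60% in size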
Cell viab unstim = affects unstimulated cell viability, ELG1 hit counter-screen; actives 8% (n = 900); Potency, µM (highest dose often 45.9 µM), without a hit: at the top dose activity change, negative = loss of viability, hits mostly cytotoxic; shares compounds with ELG1 DNA repair; cell viability counter-screen, unstimulated, luminescence;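 also: potency is read from the fitted curve at half-maximal effect; compound exposure lasted 16 hours before reading; nearly all actives have a fitted effect of over 55% in size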
FLuc enzyme = inhibits purified firefly luciferase, counter-screen for ELG1 hits | shares compounds with ELG1 DNA repair | purified firefly luciferase, luminescence counter-screen | Potency, µM (series often up to 57.5 µM), inactives show top-dose activity, negative = inhibition, most hits filed as inhibitors | actives 10% (n = 350); also: potency is read from the fitted curve at half-maximal effect
* marks the source's active call; other numbers are inactive results; u = inconclusive; x = no result given; [ ] = another dose, or the depositor's remark. Unless noted, calls follow the shape of the dose curve; as a rule, active = well fitted curve in the direction sought with a large enough effect; inconclusive = small, poorly fitted or top-dose-only effect, or another doubt; inactive = no such curve, though single readings can be large; an effect the other way counts as inactive or inconclusive. Unless noted, % is scaled to controls: 0 for no effect and ±100 for the full control effect.

SMILES | IL-1B inflam inh | DT40 TDP1 no CPT | HT1080NT lethal | ELG1 DNA repair | TDP1 cell CPT | HT1080 IDH1KD tx | ELG1 Luc conf | ELG1 MMS Luc | ELG1 5-FU | ELG1 MMS cell | Cell viab unstim | others
CN(C)c1ccc(/C=C/c2ccc3c4ccccc4ccc3[n+]2-c2ccccc2)cc1 | -111* | 0.16µM* | 12µM* | 1.5µM* | 0.21µM* | 5.8µM* | x | x | x | x | x
O=C(N/N=C/c1cc([N+](=O)[O-])ccc1Cl)c1cc(-c2ccccc2)nc2ccccc12 | 34 | u | 10% | u | u | 6% | x | x | x | x | x
CCCCCn1c(=O)[nH]c2cc(C(=O)N3CCN(Cc4ccc5c(c4)OCO5)CC3)ccc2c1=O | -13 | 10µM* | -3% | 0.46µM* | 4.6µM* | u | u | 0.22µM* | -6% | 0.22µM* | u | ELG1 FLuc counter=-18%;FLuc enzyme=-12%
CC(=O)Nc1cccc(-c2cnc(N)c(C(=O)c3cccnc3)n2)c1 | -99* | 10µM* | -24% | 0.46µM* | 8.2µM* | -25% | 0.79µM* | 2.8µM* | 4% | u | u | ELG1 FLuc counter=u;FLuc enzyme=1%
O=C(Nc1ccc(Cl)cc1)C1CCN(c2nc3ccccc3nc2C(F)(F)F)CC1 | x | -29% | x | x | u | x | x | x | x | x | x
COc1ccc(-c2cc(C(F)(F)F)n3nc(C(=O)Nc4cc(C)on4)cc3n2)cc1OC | -18 | -29% | 4% | 3.7µM* | -20% | 6% | u | -4% | u | u | 3%
CNCCC(=O)N1c2ccccc2CCc2ccc(NC(=O)OC)cc21 | -7 | u | -12% | -6% | u | 9% | x | x | x | x | x
Cc1cc(C(=O)COC(=O)c2ccc(F)cc2)c(C)n1C | -1 | 2% | -1% | u | 3% | 5% | x | x | x | x | u
COc1cc(C(=O)OCCc2cc3ccccc3c(=O)o2)cc(OC)c1OC | 56 | 5.8µM* | 8.2µM* | u | 4.1µM* | 7.3µM* | 4.4µM* | u | u | u | u
COc1ccc(CCN2CCCC(CN(C)C(=O)c3ccoc3)C2)cc1 (stereo not drawn) | -26 | 15% | -2% | u | 5% | -5% | x | x | x | x | x
COCCOC(=O)c1c(C)oc2ccc(O)c(CN3CCC(C)CC3)c12 | -29 | -20% | 5% | -1% | -23% | -6%[9.24 µM] | x | x | x | x | x
CCc1ccc2nc(SCC(=O)Nc3nnc(C)s3)c(C)cc2c1 | -6 | u | -4% | 9% | 9.2µM* | -3% | x | x | x | x | x
CCOc1ccc(C(=O)Nc2ccccc2N2CCN(C(=O)c3ccccc3)CC2)cc1[N+](=O)[O-] | -24 | 12µM* | -5% | 4.6µM* | 7.3µM* | -11% | 6.3µM* | u | 6% | -1% | -15%
CN(CC(=O)Nc1cccc(F)c1)C(=O)c1ccc(N2CCOCC2)c([N+](=O)[O-])c1 | 58 | u | 0% | -9% | u | -11% | x | x | x | x | x
O=C(CCC(=O)c1ccc(F)cc1)NC1CCCN(Cc2ccccc2F)C1 (stereo not drawn) | 19 | -19% | 1% | 1% | 1% | 1% | x | x | x | x | x
COc1ccc(N2CCN(C(=O)c3ccc4c(=O)n(CCc5ccc(OC)c(OC)c5)c(=O)[nH]c4c3)CC2)cc1 | 12 | 16µM* | -5% | 1.8µM* | 15µM* | -9% | 16µM* | 13µM* | 7% | u | u
COc1cccc(-c2cc(NCc3cccs3)ncn2)c1 | x | u | x | x | u | x | x | x | x | x | -3% | ELG1 FLuc counter=67%;FLuc enzyme=3.7µM*
Cc1ccccc1C(=O)N1CCC(C(=O)Nc2cc(C(F)(F)F)ccc2N2CCCC2)CC1 | -5 | -27% | -1% | 8% | -11% | -2% | x | x | x | x | x
CCCNC(=O)c1c(NC(=O)c2ccccc2F)sc2c1CCCCC2 | x | -4% | x | x | 3% | x | x | x | x | x | x
CC(=O)Nc1ccc(N(C(=O)c2ccco2)C(C(=O)NC2CCCC2)c2cccs2)cc1 (stereo not drawn) | -10 | -29% | 4% | 16% | 8% | -2% | x | x | x | x | x
Nc1nc(F)cc(NCc2ccccc2)n1 | -7 | -8% | 11% | 16% | 5% | 0% | x | x | x | x | x
CC(Oc1ccccc1F)c1nnc(SCC(=O)Nc2ccc(N3CCOCC3)cc2)o1 (stereo not drawn) | 13 | 8% | 9% | 0% | 2% | 10% | x | x | x | x | x
CC(C)(C)OC(=O)C[C@@H]1C/C=C\C[C@@H](CC(=O)N(CCO)Cc2ccccc2)C(=O)NC[C@H](c2ccccc2)OC1=O | -6 | u | u | 1.5µM* | 12µM* | -13% | 13µM* | 7.9µM* | 11% | u | u
COc1ccc(NC(=O)c2sc3nc4c(cc3c2N)CN(Cc2ccccc2)CC4)cc1 | x | 2% | x | x | 3% | x | x | x | x | x | x

From PubChem BioAssay
